NS1 function inh: influenza NS1 inhibition; Potency, µM (top dose mostly 46.1 µM), inactives show top-dose activity, positive = more growth; hit rate 0.4% among 270,000; AID 2326; calls by dose curve; also: actives are rising curves; nearly all actives have a fitted effect of over 50% in size
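Recovery from NS1-induced slow growth read by OD600 in budding yeast switched to galactose assay medium (pH 6.0, -URA) at 1:100 dilution. Compound 23 nl per well; the matching strain lacking NS1 serves as control.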
HCV inhibitor: HCV inhibition | AID 651820 | hit rate 3.4% among 340,000 | Potency, µM (titrated, usually from 41.8 µM), for inactives: at the highest dose activity change, negative = inhibition, usual class: inhibitors | Huh7.5.1 HCVcc-Cre infection, luciferase reporter, 44 h; also: % is scaled to controls: 0 for no effect and ±100 for the full control effect
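Infectious HCVcc-Cre (~0.5 moi) was added to cells just after compound, with cells seeded 4 h earlier at 1,000 per well. Luciferase activity after 44 h culture reported infection; substrate was incubated 15 min at room temperature before reading.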
Vaccinia mCherry: vaccinia inhibition (mCherry reporter) | Potency, µM (highest dose often 36.5 µM), for inactives: top-dose activity change, negative = inhibition, actives largely listed as inhibitors | AID 720579 | Vaccinia virus mCherry reporter infection, fluorescence | hit rate 0.63% among 310,000; calls by dose curve; tested in A549 cells; also: % is scaled to controls: 0 for no effect and ±100 for the full control effect; nearly all actives have a fitted effect of over 35% in size
Pf growth 48h: P. falciparum growth inhibition at 48 hours (one generation). P. falciparum luciferase growth in erythrocytes, 48 h. Potency, µM (highest dose often 28.7 µM), for inactives: at the top dose activity change, negative = inhibition, hits mostly inhibitors. hit rate 5.9% among 310,000. AID 504832; also: % is scaled to controls: 0 for no effect and ±100 for the full control effect
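Compounds are pin-transferred into medium, infected erythrocytes (2% hematocrit, 0.1% parasitemia final) are added, and plates sit one parasite generation at 37 C in 5% CO2. Detection reagent is then added and luminescence measured.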
Vaccinia Venus: vaccinia inhibition (Venus reporter). Vaccinia virus Venus reporter expression, fluorescence. Potency, µM (top dose mostly 36.5 µM), inactives show top-dose activity change, negative = inhibition, usual class: inhibitors. hit rate 0.46% among 330,000. AID 720580; calls by dose curve; tested in A549 cells; also: % is scaled to controls: 0 for no effect and ±100 for the full control effect; nearly all actives have a fitted effect of over 30% in size
Pf growth 96h: P. falciparum growth inhibition at 96 hour, primary screen for plastid delayed-death inhibitors; P. falciparum luciferase reporter growth, 96 h; Potency, µM (titrated, usually from 28.7 µM), for inactives: top-dose activity change, negative = inhibition, usual class: inhibitors; hit rate 6.9% among 320,000; AID 504834; also: % is scaled to controls: 0 for no effect and ±100 for the full control effect
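Two parasite generations (96 h, 37 C, 5% CO2) of compound exposure in infected erythrocytes (0.05% parasitemia, 2% hematocrit). Luciferase-reporter P. falciparum; decreased luminescence indicates inhibited growth, aimed at apicoplast-acting delayed death.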
An asterisk follows results filed as active; i = inactive; ? = inconclusive; / = no result given; [ ] = dose if it differs, or a comment. This is a sample that favours compounds with a hit; in the whole collection about 11% have one here. Unless noted, calls follow the shape of the dose curve; as a rule, active = well fitted inhibition curve with a large enough effect; inconclusive = small, poorly fitted or top-dose-only effect, or another doubt; inactive = no such curve, though single readings can be large or run the other way. Potency is read from the fitted curve at half-maximal effect.

SMILES | NS1 function inh | HCV inhibitor | Vaccinia mCherry | Pf growth 48h | Vaccinia Venus | Pf growth 96h
O=C(COc1ccccc1Cl)Nc1ccc(N2CCN(C(=O)c3ccccc3)CC2)cc1 | 11% | 5µM* | / | ? | / | 11%
CCN(CC)c1ccc(/C=C/c2cccc[n+]2C)c(OC)c1 | -36% | 0.89µM* | 98% | 0.37µM* | i | 50%
C[C@]12CC[C@H]3[C@@H](CCC4=CC(=O)CC[C@@]43C)[C@@H]1CC[C@@H]2C(=O)CO | -12% | ? | -3% | 12µM* | 1% | 9.3µM*
C=C1SC(Nc2c(C)cccc2C)=NC12CCCCC2 | 2% | -22% | -4% | ? | -1% | ?
CC/C(O)=C1\C(=O)CC(c2ccccc2)CC1=NCCC(=O)O (configuration not stated) | -4% | 12% | -8% | 0% | -6% | 17%
CN(Cc1ccccc1)C(=O)C1CCN(S(=O)(=O)c2cccc3nonc23)CC1 | 1% | -3% | i | -9% | -5% | 13µM*
CCn1cnc2c1c(=O)n(CC(=O)NN)c(=O)n2Cc1ccccc1 | 10% | 20% | / | / | / | ?
CC(OC(=O)[C@@H](NC(=O)c1ccco1)C(C)C)C(=O)Nc1ncc(Cl)cc1Cl (some centres not stated) | / | -6% | / | / | / | /
Cc1ccc(Nc2nc(N)nc(CN3CCc4ccccc4C3)n2)cc1 | 8% | ? | / | ? | / | -2%
O=C(Cc1ccccc1)NN1C(=O)/C(=C/c2ccccc2C(=O)O)SC1=S | / | 2% | / | 37% | / | 12µM*
O=C(C=Cc1ccccc1O)c1ccccc1O | / | ? | -23% | / | -10% | /
COc1ccc(OC)c(NC(=O)CCNS(=O)(=O)c2cccc3nsnc23)c1 | 17% | -11% | 0% | 12% | -13% | ?
c1ccc(-c2csc3ncnc(NCc4ccccn4)c23)cc1 | -7% | 10µM* | / | ? | / | ?
CCN(C[C@H]1N[C@@](CC)(C(=O)OC)[C@H]2C(=O)N(Cc3ccccc3)C(=O)[C@@H]12)C(=O)c1ccc(C)cc1 | / | -21% | -14% | / | 4% | /
S=C(NCc1ccc2c(c1)OCO2)Nc1ccc(-c2nc3ccccc3[nH]2)cc1 | 19% | ? | -19% | 12µM* | -29% | 5.2µM*
CCCOC(=O)c1[nH]c2c(c1C)C(=O)CC(c1ccc(OC)c(OC)c1)C2 (configuration not stated) | 0% | -29% | -9% | ? | -1% | ?
CC[C@H](NC(C)C)[C@H](O)c1ccc(O)c(O)c1 | / | / | / | ? | / | 13µM*
CNS(=O)(=O)c1cc(-c2nnc(Nc3ccc(NC(C)=O)cc3)c3ccccc23)ccc1C | -14% | -29% | -6% | 10µM* | -1% | ?
Cc1ccccc1Cn1c(C)nc2ccccc21 | 1% | 5.6µM* | -1% | ? | -8% | 29%
CCOc1ccc(NC(=S)NNC(=O)CC(C)O)cc1 (configuration not stated) | 5% | -5% | -11% | 59% | -3% | ?
O=C(NCc1ccccc1)c1ccc2c(c1)S(=O)(=O)c1cc(Cl)ccc1C2=O | / | 35% | -1% | -4% | -2% | 9%
CC(=C/c1ccccc1)/C=N/NC(=O)c1nnn(-c2nonc2N)c1CN1CCC(C)CC1 | -14% | ? | -21% | ? | -13% | ?
O=C(NCCS(=O)(=O)NCc1ccco1)c1ccccc1 | / | 4%[8.37 µM] | -1% | 11% | -8% | 0%
Nc1nc(Cl)nc2c1ncn2C1CC(O)C(CO)O1 (configuration not stated) | / | -12% | 2.5µM* | 7% | ? | 18%
CCOC(=O)C1=C(C)Nc2nc(C)nn2C1c1ccc(C)cc1 (configuration not stated) | -5% | 21% | -8% | -3% | -5% | 10%
SMILES | NS1 function inh | HCV inhibitor | Vaccinia mCherry | Pf growth 48h | Vaccinia Venus | Pf growth 96h
CC1CCN(C(=O)COC(=O)c2cc(Cl)cc(Cl)c2N)CC1 | -97% | -5% | -8% | / | -8% | 45%
CCOC(=O)c1sc(N)c(C#N)c1COC(=O)CNC(=O)c1cc(OC)c(OC)c(OC)c1 | -3% | -5% | / | / | / | 16%
COc1ccc(NC(=O)CCS(=O)(=O)c2nc(-c3ccc4c(c3)OCO4)cc(C(F)(F)F)n2)cc1 | / | / | i | / | -14% | /
Cc1cccnc1CCNCc1c(C(=O)N2C[C@@H](C)O[C@@H](C)C2)nc2ccc(Cl)cn12 | 5% | -6% | -24% | 10µM* | -23% | -5%
COC(=O)c1ccccc1NC(=O)CSc1nc(C)cc(C)n1 | / | 3% | -22% | 19% | -9% | 43%
COc1ccc(CNC(=O)CSc2cccc3cccnc23)cc1 | -33% | 17% | 11% | -7% | 0% | 5%
CCOc1ccc2cc(C#N)c(SCC(=O)NC(C)CC)nc2c1 (configuration not stated) | -3% | / | / | 3% | / | 7.4µM*
Cc1ccccc1Cn1cc(NC(=O)CSc2nc3c(c(C(F)(F)F)n2)CCc2ccccc2-3)cn1 | 16% | 13µM* | / | ? | / | ?
O=C(O)c1cccc(-c2ccc(/C=C3/SC(=Nc4ccccc4)N(Cc4cccnc4)C3=O)o2)c1 | 2% | 5% | -9% | -1%[0.00184 µM] | -22% | -6%
COc1ccc(CCNC(=O)c2nn(C)c3c2CS(=O)(=O)c2ccccc2-3)c(OC)c1 | -5% | 11µM* | 12%[7.34 µM] | -18% | 0%[7.34 µM] | ?
COCCNc1nc(-c2cc(-c3ccccc3)on2)cc(C(C)C)n1 | -48% | 10µM* | -7% | ? | -15% | ?
O=S(=O)(CCc1nc2ccccc2s1)c1ccc(Cl)cc1 | 4% | 20% | / | / | / | -29%
CCOc1cc(/C=N\NC(=O)C2C(=O)NCC2c2ccccc2)ccc1OC (configuration not stated) | -16% | ? | -5% | -11% | -13% | -6%
Cc1ccc(S(=O)(=O)N2CCCCC2)cc1NC(=O)C1=NN(c2ccccc2)C(=O)CC1 | / | -10% | / | ? | / | ?
CCCN1Cc2cccc(C(=O)NC(CC(=O)OCC)c3ccc(OC(C)C)cc3)c2C1=O (configuration not stated) | / | ? | i | 13µM* | -5% | -16%
CN(CC(=O)Nc1ccccc1Cl)C(=O)COC(=O)C1=COCCO1 | / | 1% | -14% | 9% | -8% | 52%
CN(C)c1ccc(S(=O)(=O)N2CCCCC2)cc1NC(=O)C1=NN(c2ccccc2)C(=O)CC1 | -6% | -3% | / | -19% | / | 5.9µM*
CC1CC(C)CN(C(=O)Cn2c(=O)oc3cc(S(=O)(=O)N4CCCC4)ccc32)C1 (configuration not stated) | -1% | 8% | / | ? | / | 12µM*
Cc1ccc(Nc2nnc(C)c(=O)[nH]2)cc1 | / | 3% | 0% | ? | -1% | 6%
COc1ccc(CN2CC(=O)N3[C@H]4c5ccc(OC)cc5OC[C@@H]4[C@H](c4ccccc4)[C@]3(C)C2=O)cc1 | / | ? | -18% | 4.7µM* | -26% | ?

Source: PubChem
